# According to PubChem BioAssay (NCATS):
# Inconclusive results are not listed. The source made the active and inactive calls. Unless noted, the call rests on the fitted dose curve; in most records, active means well fitted curve in the direction sought with a large enough effect; inconclusive means small, poorly fitted or top-dose-only effect, or another doubt; inactive means no such curve, though single readings can be large; an effect the other way counts as inactive or inconclusive.
# What was measured:
# [1] = molecular target: Catechol O-methyltransferase (Homo sapiens) (UniProt P21964); assay: Confirmatory Screen for Target Class Profiling of Small Molecule Inhibitors of Methyltransferases (AID 1745852; calls by dose curve; on activity change, negative = inhibition: on the % scale 0 is the no-effect control and ±100 the full control effect); details: MTase-Glo luminescence, SAH detection, recombinant enzyme; measured here: COMT max response; stronger effect = lower value
# [2] = molecular target: Guanidinoacetate N-methyltransferase (Homo sapiens) (UniProt Q14353); assay: as above; details: MTase-Glo luminescence, SAH detection, recombinant enzyme; activity change, negative = inhibition: at 57.3 µM (top of the series) unless noted; series mostly up to 57.3 µM
# [3] = molecular target: Nicotinamide N-methyltransferase (Homo sapiens) (UniProt P40261); assay: as above; details: MTase-Glo luminescence, SAH detection, recombinant enzyme; measured here: NNMT max response; stronger effect = lower value
# [4] = molecular target: Phenylethanolamine N-methyltransferase (Homo sapiens) (UniProt P11086); assay: as above; details: MTase-Glo luminescence, SAH detection, recombinant enzyme; measured here: PNMT max response; stronger effect = lower value
# [5] = molecular target: Cytochrome P450 1A2 (Homo sapiens) (UniProt P05177); assay: p450-cyp1a2 (AID 410; calls by dose curve; further: potency means the concentration at half of the fitted maximal effect); details: recombinant CYP1A2, luciferin-ME demethylation, luminescence; series mostly up to 57 µM
# Procedure, shortened: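 Luminescent readout of luciferin formed from Luciferin-ME by human CYP1A2; data normalized against complete inhibition by 57 uM furafylline. Enzyme 20nM, substrate 100uM at Km, 100mM KPO4 buffer, 60 min reaction at room temperature.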
# [6] = Stat Signaling Pathway (AID 446; active means well fitted curve in either direction with a large enough effect, not every such curve was filed as active;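 further: ME-180 cervical cancer cells given 40 pM IL-6 alongside compound; SIE-controlled beta-lactamase reporter measured as 460/530 nm FRET emission ratio; on the % scale 0 is the no-effect control and ±100 the full control effect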); details: ME-180 SIE beta-lactamase reporter, IL-6 stimulated, 5 h; series mostly up to 7.69 µM
# Procedure, shortened: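 ME-180 SIE-bla cells; overnight plating; cpd + IL-6 40 pM, 5 h, 37 C; LiveBLAzer 2.5 h RT; 460/530 nm emission ratio. Normalized to 300 pM IL-6 and 125 nM JAK inhibitor controls.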
# [7] = molecular target: Glucocorticoid receptor (Homo sapiens) (UniProt P04150); assay: GR-GFP Redistribution (AID 450;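 active means compounds whose dose series gives a full or clear partial fitted curve of increased nuclear translocation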; further: potency means the concentration at half of the fitted maximal effect); details: U2OS GR-GFP nuclear translocation, laser cytometry, 2 h
# [8] = molecular target: Glucocorticoid receptor (Homo sapiens) (UniProt P04150); assay: GR-EFC Redistribution (AID 451; calls by dose curve; further: potency means the concentration at half of the fitted maximal effect); details: CHO-K1 GR-EFC translocation, beta-gal luminescence, 2 h
# Procedure, shortened: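 Translocation of GR-ED fusion to nuclear EA restores b-gal, read by luminescence after 1 h room-temperature detection. Engineered CHO-K1 biosensor cells, 1,000/well, exposed 2 h at 37 C to titrations up to 46 uM final.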
# [9] = molecular target: 3',5'-cyclic-AMP phosphodiesterase 4B (Homo sapiens) (UniProt Q07343); assay: qHTS Assay for Inhibitors of PDE-IV (AID 607; active means well fitted activation curve with a large enough effect in the main read-out, with a control signal flat, not every such curve was filed as active; further: % of control where 0% means no effect); details: HEK293 ACTOne CNG channel cells, membrane potential fluorescence; series mostly up to 22.9 µM
# Procedure, shortened: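 ACTOne HEK293 cells carry a modified cAMP-gated CNG channel and express endogenous PDE4; plated 1000 cells/well, compounds up to 22.9 uM final. Membrane-potential dye fluorescence (ex 535/em 590) was read; parental cells received 10 uM forskolin + 100 uM RO 20-1724.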
# [10] = molecular target: Guanine nucleotide-binding protein G(i) subunit alpha-1 (Homo sapiens) (UniProt P63096); assay: qHTS Assay for Inhibitors of RGS12 GoLoco Motif Activity (Green Fluorophore) (AID 879); details: Galphai1/FITC-RGS12 GoLoco peptide, fluorescence polarization; series mostly up to 57.1 µM;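 further: 0% = labeled peptide with Gαi1 and full inhibition = labeled peptide alone without protein; negative values mean loss of peptide binding seen as reduced polarization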
# Procedure, shortened: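 Fluorescence polarization assay: 50 nM Gαi1 with 10 nM FITC-labeled RGS12 GoLoco peptide in 10 mM Tris pH 7.5, 150 mM NaCl, 0.1 mM GDP, 0.05% NP40, 10 min at room temperature with compound.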
# [11] = molecular target: Cytochrome P450 3A4 (Homo sapiens) (UniProt P08684); assay: qHTS Assay for Activators of Cytochrome P450 3A4 (AID 885); details: recombinant CYP3A4, Luciferin-PPXE luminescence, 60 min; series mostly up to 57.1 µM; further: nearly all actives have a fitted effect of over 65% in size
# Procedure, shortened: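 20nM CYP3A4 + 25uM Luciferin-PPXE (=KM), 200mM KPO4; cpd 10 min RT; NADPH regen, 60 min RT; stop w/ detection buffer, 20 min; luminescence. Normalized to 57 uM ketoconazole.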
# [12] = qHTS Assay for Identification of Small Molecule Antagonists for Thrombopoietin (TPO) Signaling Pathway (AID 918); details: TPO-dependent cell signaling reporter, antagonist mode; further: potency means the concentration at half of the fitted maximal effect; nearly all actives have a fitted effect of over 60% in size
# Procedure, shortened: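 Ba/F3 (murine, hTPO-R, GPIIb-luc reporter); overnight IL-3 withdrawal; cpd + TPO 26 pM final (EC50); 24 h 37 C/5% CO2; Steadylite luminescence after 10 min RT.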
# [13] = molecular target: Pyruvate kinase (Leishmania mexicana) (UniProt Q27686); assay: qHTS Validation Assay for Inhibitors of Leishmania Mexicana Pyruvate Kinase (AID 945);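 further: 0% = DMSO only neutral control wells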; details: purified L. mexicana pyruvate kinase, enzyme activity, E451W mutant enzyme; series mostly up to 57.5 µM
# Procedure, shortened: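 Purified LmPYK (E451W mutant, 0.2 nM) was incubated 1 h at room temperature with 0.5 mM PEP and 0.1 mM ADP in 50 mM imidazole pH 7.2, 50 mM KCl, 7 mM MgCl2; ATP formed was read by PKLight luminescence, normalized to DMSO wells.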
# [14] = molecular target: Pyruvate kinase PKM (Homo sapiens) (UniProt P14618); assay: qHTS Assay for Activators of Human Muscle Pyruvate Kinase (AID 954; active means well fitted curve in the direction sought with a large enough effect, not every such curve was filed as active;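 further: 0% = uninhibited enzyme and -100% = no enzyme or full thiadiazolimine inhibition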); details: purified human muscle pyruvate kinase, luciferase-coupled luminescence, 1 h; series mostly up to 57.5 µM
# Procedure, shortened: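 Luminescence from a luciferase ATP-detection/stop reagent reported PKM2 activity. Reactions contained 0.1 nM purified human enzyme, 0.5 mM PEP, 0.1 mM ADP and 7 mM MgCl2 at pH 7.2, run 1 h at RT.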
# [15] = molecular target: Alpha-galactosidase A (Homo sapiens) (UniProt P06280); assay: Counterscreen for Glucocerebrosidase Inhibitors: qHTS Assay for Human alpha-Galactosidase at pH 4.5 (AID 992); details: purified enzyme, fluorogenic substrate; series mostly up to 76.9 µM; further: 0% is about no effect
# Procedure, shortened: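 Enzyme at 2 nM final was combined with compound (0.7 nM to 77 uM) and 80 uM 4-methylumbelliferyl alpha-D-galactopyranoside in 50 mM citric acid, 0.005% Tween-20, pH 4.5. After 20 min at room temperature, fluorescence was read (Ex 365/Em 440 nm); AC50 came from Hill fits.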
# [16] = molecular target: alpha-glucosidase (Oryza sativa, rice) (UniProt Q653V4); assay: Counterscreen for Glucocerebrosidase Inhibitors: qHTS Assay for Rice alpha-Glucosidase at pH 5.0 (AID 997); details: rice alpha-glucosidase enzyme activity; series mostly up to 76.9 µM;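 further: 0% = full activity with enzyme and -100% = basal without enzyme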
# Procedure, shortened: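 Rice alpha-glucosidase (4 nM final) with 400 uM 4-methylumbelliferyl-alpha-D-glucopyranoside in citrate buffer pH 5.0, 20 min at room temperature, stopped at pH 10; fluorescence 365/440 nm, compounds 0.7 nM–77 uM, AC50 from Hill fits.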
# [17] = Counterscreen for APE1 Inhibitors: Fluorescent Dye Displacement Validation Assay (AID 1707); details: fluorescent dye displacement from DNA; series mostly up to 57.1 µM;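 further: plate controls were ThO with dsDNA and no compound for no effect and ThO without dsDNA for full effect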
# Procedure, shortened: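 Thiazole Orange displacement from dsDNA: 250 nM ThO with 50 nM TAMRA-labelled abasic-site (tetrahydrofuran) duplex in 50 mM Tris-HCl pH7.5, 50mM NaCl, 2 mM MgCl2, 0.01% Tween-20. Loss of endpoint fluorescence (ex 480 nm, em 540 nm) flags DNA binders.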
# [18] = qHTS for differential inhibitors of proliferation of Plasmodium falciparum line 7G8 (AID 1815); details: Plasmodium falciparum 7G8 proliferation inhibition; series mostly up to 28.7 µM;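 further: potency means the concentration at half of the fitted maximal effect; parasite growth measured after three days of incubation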
# [19] = qHTS for differential inhibitors of proliferation of Plasmodium falciparum line GB4 (AID 1816); details: Potency: Plasmodium falciparum GB4 proliferation inhibition; series mostly up to 28.7 µM;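 further: potency means the concentration at half of the fitted maximal effect; parasite growth measured after 72 h incubation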
# [20] = qHTS for differential inhibitors of proliferation of Plasmodium falciparum line D10 (AID 1877); details: series mostly up to 28.7 µM;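 further: potency means the concentration at half of the fitted maximal effect; parasites grown with compound for 72 h before DNA staining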
# [21] = qHTS for differential inhibitors of proliferation of Plasmodium falciparum line W2 (AID 1883); details: Potency: Plasmodium falciparum W2 proliferation inhibition; series mostly up to 28.7 µM;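 further: potency means the concentration at half of the fitted maximal effect; parasites grown with compound for 72 h before lysis and staining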
# [22] = qHTS for differential inhibitors of proliferation of Plasmodium falciparum line HB3 (AID 1886); details: Potency: Plasmodium falciparum HB3 proliferation inhibition; series mostly up to 28.7 µM;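 further: potency means the concentration at half of the fitted maximal effect; parasites grown with compound for 72 h before SYBR Green readout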
# [23] = molecular target: ATP-dependent DNA helicase Q1 (Homo sapiens) (UniProt P46063); assay: qHTS Validation Assay for Inhibitors of RecQ-Like Dna Helicase 1 (RECQ1) (AID 2353); details: recombinant RECQ1 helicase DNA unwinding assay; series mostly up to 25.6 µM;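 further: plate controls were DMSO vehicle for no effect and enzyme-free control for full effect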
# Procedure, shortened: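 50 nM RECQ1T1 preincubated 15 min with compound in Tris pH 8.0 buffer with MgCl2, DTT, Tween-20 and 2.5 ug/ml poly(dI-dC); started with 200 nM TAMRA/BHQ-2 forked duplex and 2 mM ATP. Unwinding read as fluorescence (525/598 nm), two reads 2 h apart.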
# [24] = molecular target: M-phase phosphoprotein 8 (Homo sapiens) (UniProt Q99549); assay: qHTS Validation Assay for Inhibitors for MPP8 Chromodomain Interactions with Methylated Histone Tails (AID 488949); details: AlphaScreen MPP8 binding to H3K9me3 peptide; series mostly up to 114 µM;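 further: 50 nM MPP8 with 50 nM peptide preformed then compounds added for 30 min; AlphaScreen signal from MPP8 chromodomain bound to biotinylated H3K9me3 peptide; top concentration of the series differs between compounds; on the % scale 0 is the no-effect control and ±100 the full control effect; nearly all actives have a fitted effect of over 55% in size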
# Procedure, shortened: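 Chemiluminescent proximity assay: histidine-tag capture via nickel acceptor beads, biotin peptide via streptavidin donor beads. Protein and peptide each at 50 nM, pH 7.4, with 30 min incubations at room temperature for complex formation, compound exposure and bead binding.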
# [25] = molecular target: Transient receptor potential cation channel subfamily V member 1 (Homo sapiens) (UniProt Q8NER1); assay: HTS Assay for Compounds that Act as Enhancers of the Vanilloid Receptor 1 (AID 488979); details: TRPV1-expressing cells, enhancer of channel activity, stimulated with capsaicin at EC20; series mostly up to 41.7 µM; further: 0% is about no effect
# Procedure, shortened: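 Calcium influx kinetics via Fluo-8 (480/520 nm) in TRPV1-expressing cells, 2000/well cultured overnight at 35.5C. Compound-alone read 3 min (agonist phase), followed by EC20 capsaicin challenge for 2 min (enhancer phase).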
# [26] = molecular target: Thyrotropin receptor (Homo sapiens) (UniProt P16473); assay: qHTS Assay for Antagonists of the Thyroid Stimulating Hormone Receptor (AID 488980); details: TSHR-expressing cells, cAMP antagonist read-out; series mostly up to 57.5 µM; further: 0% is about no effect
# Procedure, shortened: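 Inhibition of TSH-stimulated cAMP accumulation was quantified by homogeneous time-resolved FRET in TSHR-transfected HEK293 cells. Agonist: TSH, 4 nM final (EC80).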
# [27] = molecular target: Thyrotropin-releasing hormone receptor (Homo sapiens) (UniProt P34981); assay: qHTS for Small Molecule Agonists and Allosteric Enhancers of Human TRH Receptor: Validation Screen for Agonists (AID 493127;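 active means calcium activation more than 3 SD above the typical response in the agonist read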;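 further: intracellular calcium rise by fluo-8 fluorescence before TRH EC20 addition; 0% is about no effect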); details: TRH receptor agonist cell assay; at 2 µM; stronger effect = higher value
# Procedure, shortened: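 Cells 2000/well, 10% FCS, 18 h 33.5C/5% CO2 → fluo-8 Ca dye, RT 30 min–1.5 h → FDSS baseline 10 × 1 s → compound added → 230 cycles (1 s/cycle) agonist mode. TRH controls.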
# [28] = molecular target: Galactokinase (Homo sapiens) (UniProt P51570); assay: qHTS Validation Assay for Inhibitors of Human Galactokinase (GALK) (AID 493189); details: purified human GALK enzyme activity, qHTS 7-point titration; series mostly up to 57.5 µM; further: 0% is about no effect
# Procedure, shortened: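 Enzyme activity is inferred from ATP consumption: human GALK phosphorylates galactose (100 uM) using 35 uM ATP for 1 h at room temperature, and luciferase-based Kinase-Glo Plus reports unconsumed ATP.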
# [29] = molecular target: Voltage-gated inwardly rectifying potassium channel KCNH2 (Homo sapiens) (UniProt Q12809); assay: qHTS Assay for Small Molecule Inhibitors of the Human hERG Channel Activity (AID 588834); details: U2OS BacMam hERG, FluxOR thallium flux fluorescence; series mostly up to 92.2 µM;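 further: potency means the concentration at half of the fitted maximal effect; lower thallium flux fluorescence means stronger hERG block; nearly all actives have a fitted effect of over 50% in size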
# Procedure, shortened: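 Blockade is seen as reduced FluxOR thallium-flux fluorescence in U2OS cells expressing hERG from a BacMam construct, in Opti-MEM with 2% FCS. Concentration-response data fitted to the Hill equation for AC50.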
# Chain of Catechol O-methyltransferase (Homo sapiens) (P21964 whole entry, looked up): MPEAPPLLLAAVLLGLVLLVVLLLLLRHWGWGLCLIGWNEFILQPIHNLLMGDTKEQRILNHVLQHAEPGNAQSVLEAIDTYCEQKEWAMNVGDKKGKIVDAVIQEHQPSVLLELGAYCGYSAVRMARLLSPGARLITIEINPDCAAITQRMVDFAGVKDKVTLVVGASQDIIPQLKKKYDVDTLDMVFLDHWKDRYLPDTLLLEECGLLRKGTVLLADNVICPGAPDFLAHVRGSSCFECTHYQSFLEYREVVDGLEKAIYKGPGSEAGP
# Chain of Nicotinamide N-methyltransferase (Homo sapiens) (P40261 whole entry, looked up): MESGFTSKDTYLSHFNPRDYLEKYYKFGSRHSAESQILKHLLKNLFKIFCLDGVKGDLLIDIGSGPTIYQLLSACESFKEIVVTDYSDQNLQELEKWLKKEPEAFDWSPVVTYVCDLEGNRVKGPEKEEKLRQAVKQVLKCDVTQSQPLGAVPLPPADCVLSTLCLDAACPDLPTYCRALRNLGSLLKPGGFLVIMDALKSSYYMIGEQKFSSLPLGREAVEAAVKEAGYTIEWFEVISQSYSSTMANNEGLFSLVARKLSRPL
# Chain of Phenylethanolamine N-methyltransferase (Homo sapiens) (P11086 whole entry, looked up): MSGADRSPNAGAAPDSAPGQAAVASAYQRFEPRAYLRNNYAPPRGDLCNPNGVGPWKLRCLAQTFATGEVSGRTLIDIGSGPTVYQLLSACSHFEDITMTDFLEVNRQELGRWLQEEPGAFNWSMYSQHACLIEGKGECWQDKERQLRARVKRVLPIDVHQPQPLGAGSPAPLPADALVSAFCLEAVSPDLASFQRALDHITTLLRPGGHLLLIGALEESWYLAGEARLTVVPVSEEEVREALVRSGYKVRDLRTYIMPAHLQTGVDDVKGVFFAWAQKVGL
# Chain of Glucocorticoid receptor (Homo sapiens) (P04150 whole entry, looked up, the tested form may be a part): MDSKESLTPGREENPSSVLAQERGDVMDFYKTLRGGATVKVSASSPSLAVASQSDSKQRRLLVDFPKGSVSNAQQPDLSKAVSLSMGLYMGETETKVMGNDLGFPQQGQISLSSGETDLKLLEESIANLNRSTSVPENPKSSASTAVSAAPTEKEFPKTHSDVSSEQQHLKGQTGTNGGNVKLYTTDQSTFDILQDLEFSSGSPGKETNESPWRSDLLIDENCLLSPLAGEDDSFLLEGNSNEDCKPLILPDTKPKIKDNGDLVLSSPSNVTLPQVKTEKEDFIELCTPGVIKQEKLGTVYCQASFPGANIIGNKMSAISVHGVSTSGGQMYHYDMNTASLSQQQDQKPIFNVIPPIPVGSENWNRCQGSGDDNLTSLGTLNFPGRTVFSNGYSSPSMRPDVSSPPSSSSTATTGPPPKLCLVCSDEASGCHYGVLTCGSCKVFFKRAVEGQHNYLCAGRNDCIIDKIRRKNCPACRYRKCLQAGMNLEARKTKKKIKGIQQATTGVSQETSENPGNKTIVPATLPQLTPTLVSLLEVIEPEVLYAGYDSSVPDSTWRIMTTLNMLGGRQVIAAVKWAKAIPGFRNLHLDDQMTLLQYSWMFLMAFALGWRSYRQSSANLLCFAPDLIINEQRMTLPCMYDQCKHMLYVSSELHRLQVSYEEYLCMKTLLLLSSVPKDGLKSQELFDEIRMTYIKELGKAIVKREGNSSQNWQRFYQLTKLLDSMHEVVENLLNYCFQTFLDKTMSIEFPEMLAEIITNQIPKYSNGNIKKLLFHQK
# Chain of Voltage-gated inwardly rectifying potassium channel KCNH2 (Homo sapiens) (Q12809 whole entry, looked up): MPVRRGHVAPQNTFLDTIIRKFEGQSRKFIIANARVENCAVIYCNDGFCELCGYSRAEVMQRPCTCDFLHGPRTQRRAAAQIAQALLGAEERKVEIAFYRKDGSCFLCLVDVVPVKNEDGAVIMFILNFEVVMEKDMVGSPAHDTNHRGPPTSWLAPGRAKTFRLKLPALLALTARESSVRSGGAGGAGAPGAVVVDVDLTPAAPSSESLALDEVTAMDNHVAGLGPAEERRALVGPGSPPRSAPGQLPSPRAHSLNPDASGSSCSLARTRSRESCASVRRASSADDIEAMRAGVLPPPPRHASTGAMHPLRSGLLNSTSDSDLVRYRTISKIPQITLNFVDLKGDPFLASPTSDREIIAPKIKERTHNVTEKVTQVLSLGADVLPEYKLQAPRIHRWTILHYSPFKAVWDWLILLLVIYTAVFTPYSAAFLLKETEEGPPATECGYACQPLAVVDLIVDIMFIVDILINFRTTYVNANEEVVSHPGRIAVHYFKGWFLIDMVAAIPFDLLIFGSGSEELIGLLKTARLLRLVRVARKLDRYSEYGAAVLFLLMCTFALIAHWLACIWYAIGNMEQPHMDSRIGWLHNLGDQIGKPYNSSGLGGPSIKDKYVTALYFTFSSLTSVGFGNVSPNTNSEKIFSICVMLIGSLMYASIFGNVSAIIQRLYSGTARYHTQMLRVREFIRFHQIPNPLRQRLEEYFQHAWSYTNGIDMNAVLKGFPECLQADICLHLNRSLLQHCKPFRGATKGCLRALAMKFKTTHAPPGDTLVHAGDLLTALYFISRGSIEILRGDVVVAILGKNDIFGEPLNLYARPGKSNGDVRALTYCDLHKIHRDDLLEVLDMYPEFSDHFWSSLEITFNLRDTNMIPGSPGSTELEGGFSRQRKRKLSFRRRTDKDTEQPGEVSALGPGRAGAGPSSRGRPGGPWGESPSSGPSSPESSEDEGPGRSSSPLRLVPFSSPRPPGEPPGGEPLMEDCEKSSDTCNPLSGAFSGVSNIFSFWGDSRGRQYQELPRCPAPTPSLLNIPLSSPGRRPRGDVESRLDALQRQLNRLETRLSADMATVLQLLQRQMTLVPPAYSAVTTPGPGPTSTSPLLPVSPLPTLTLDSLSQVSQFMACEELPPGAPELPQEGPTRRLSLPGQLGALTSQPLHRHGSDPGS
# Chain of Alpha-galactosidase A (Homo sapiens) (P06280 whole entry, looked up): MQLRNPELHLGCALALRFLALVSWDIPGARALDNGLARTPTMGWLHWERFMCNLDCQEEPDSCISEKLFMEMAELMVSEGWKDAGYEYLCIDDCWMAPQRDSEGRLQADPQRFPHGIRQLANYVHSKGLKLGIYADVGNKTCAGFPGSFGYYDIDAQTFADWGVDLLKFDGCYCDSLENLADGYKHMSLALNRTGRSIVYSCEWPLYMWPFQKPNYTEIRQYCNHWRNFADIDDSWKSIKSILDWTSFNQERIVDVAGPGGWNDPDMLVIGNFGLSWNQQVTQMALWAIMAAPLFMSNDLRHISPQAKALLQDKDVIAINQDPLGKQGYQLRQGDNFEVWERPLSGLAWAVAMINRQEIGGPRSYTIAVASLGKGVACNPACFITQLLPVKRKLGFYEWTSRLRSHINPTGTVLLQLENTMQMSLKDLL
# Chain of Cytochrome P450 3A4 (Homo sapiens) (P08684 whole entry, looked up): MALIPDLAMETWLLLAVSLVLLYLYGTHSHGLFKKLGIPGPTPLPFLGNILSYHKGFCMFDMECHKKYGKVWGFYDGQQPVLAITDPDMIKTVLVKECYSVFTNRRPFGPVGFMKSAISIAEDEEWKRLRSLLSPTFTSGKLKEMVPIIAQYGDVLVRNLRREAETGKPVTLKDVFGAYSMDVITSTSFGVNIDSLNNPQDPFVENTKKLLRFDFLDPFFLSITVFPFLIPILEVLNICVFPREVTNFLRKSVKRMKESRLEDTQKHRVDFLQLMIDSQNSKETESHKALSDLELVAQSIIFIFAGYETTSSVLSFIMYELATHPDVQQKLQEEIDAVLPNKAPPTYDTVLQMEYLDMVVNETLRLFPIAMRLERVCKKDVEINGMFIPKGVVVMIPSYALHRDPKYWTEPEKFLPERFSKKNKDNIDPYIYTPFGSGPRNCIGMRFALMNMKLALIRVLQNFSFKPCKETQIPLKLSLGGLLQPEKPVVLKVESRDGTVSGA
# Chain of Pyruvate kinase PKM (Homo sapiens) (P14618 whole entry, looked up): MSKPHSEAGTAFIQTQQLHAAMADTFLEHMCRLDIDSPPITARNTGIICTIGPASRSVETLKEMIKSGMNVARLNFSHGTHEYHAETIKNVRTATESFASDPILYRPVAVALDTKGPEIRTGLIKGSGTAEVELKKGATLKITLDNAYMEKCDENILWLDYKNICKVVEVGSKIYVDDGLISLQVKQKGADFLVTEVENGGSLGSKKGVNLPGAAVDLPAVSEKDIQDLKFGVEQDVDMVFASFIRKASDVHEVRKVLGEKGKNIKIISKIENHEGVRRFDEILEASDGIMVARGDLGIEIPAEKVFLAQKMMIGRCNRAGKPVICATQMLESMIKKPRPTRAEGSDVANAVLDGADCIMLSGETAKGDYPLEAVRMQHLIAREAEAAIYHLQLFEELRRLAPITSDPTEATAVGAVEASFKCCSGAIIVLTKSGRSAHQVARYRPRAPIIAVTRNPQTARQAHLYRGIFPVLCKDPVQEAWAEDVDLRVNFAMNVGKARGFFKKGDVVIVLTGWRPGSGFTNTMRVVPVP
# Chain of Thyrotropin-releasing hormone receptor (Homo sapiens) (P34981 whole entry, looked up): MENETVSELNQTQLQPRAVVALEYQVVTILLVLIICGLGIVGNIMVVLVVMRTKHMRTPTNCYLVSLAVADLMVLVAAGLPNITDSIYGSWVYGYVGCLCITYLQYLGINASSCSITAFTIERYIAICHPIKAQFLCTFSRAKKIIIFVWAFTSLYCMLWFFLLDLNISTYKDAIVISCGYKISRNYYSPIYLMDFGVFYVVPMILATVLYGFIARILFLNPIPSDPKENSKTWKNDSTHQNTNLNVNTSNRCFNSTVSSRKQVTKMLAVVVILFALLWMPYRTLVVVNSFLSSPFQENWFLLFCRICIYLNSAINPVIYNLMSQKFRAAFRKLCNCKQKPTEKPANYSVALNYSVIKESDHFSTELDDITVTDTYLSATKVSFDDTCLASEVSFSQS
# Chain of Guanine nucleotide-binding protein G(i) subunit alpha-1 (Homo sapiens) (P63096 whole entry, looked up): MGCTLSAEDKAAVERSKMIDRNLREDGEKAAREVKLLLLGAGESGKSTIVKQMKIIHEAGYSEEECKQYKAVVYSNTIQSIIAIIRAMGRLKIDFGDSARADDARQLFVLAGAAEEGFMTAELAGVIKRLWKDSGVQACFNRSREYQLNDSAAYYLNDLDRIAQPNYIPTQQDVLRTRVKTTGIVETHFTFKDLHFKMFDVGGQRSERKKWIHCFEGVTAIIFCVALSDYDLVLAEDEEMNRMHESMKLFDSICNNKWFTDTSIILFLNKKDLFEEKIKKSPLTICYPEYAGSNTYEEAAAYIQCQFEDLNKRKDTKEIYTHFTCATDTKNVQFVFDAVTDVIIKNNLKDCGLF
smiles,measurement,setting,value
COc1ccc(CNc2cc3c(cn2)CN(C)CCN3)cc1OC,activity,[1],6.61%
same,"activity change, negative = inhibition",[2],1.57% [at 85.7 µM]
same,activity,[3],0.597%
same,activity,[4],7.35%
COc1cccc([S+](=O)([O-])N2CCC3(C2)N=C(c2cccnc2)C(=O)N3)c1 (configuration not stated),activity,[1],-6.05%
same,"activity change, negative = inhibition",[2],-6.21%
same,activity,[3],-8.17%
same,activity,[4],-16.9%
Cc1nccn1CCC1CCN(c2nccc(-c3ccccn3)n2)CC1,activity,[1],9.05%
same,"activity change, negative = inhibition",[2],8.46%
same,activity,[3],5.85%
same,activity,[4],7.66%
N#Cc1c(-c2ccccc2)no[n+]1[O-],Potency,[5],0.398 µM (active)
same,outcome,[6],inactive
same,Potency,[7],> 46 µM (inactive)
same,Potency,[8],> 46 µM (inactive)
same,Potency,[9],inactive
same,Potency,[10],inactive
same,outcome,[11],inactive
same,Potency,[12],3.98 µM (active)
same,outcome,[13],inactive
same,outcome,[14],inactive
same,outcome,[15],inactive
same,outcome,[16],inactive
same,outcome,[17],inactive
same,Potency,[18],10 µM (active)
same,Potency,[19],12.6 µM (active)
same,Potency,[20],14.1 µM (active)
same,Potency,[21],10 µM (active)
same,Potency,[22],11.2 µM (active)
same,outcome,[23],inactive
same,Potency,[24],inactive
same,outcome,[25],inactive
same,outcome,[26],inactive
same,activation,[27],0.688% (inactive)
same,outcome,[28],inactive
same,Potency,[29],5.01 µM (active)
